TRHR agonist: activates the human TRH receptor; TRHR cells, calcium flux fluo-8, FDSS agonist mode; activation, % at 2 µM; 0.18% of 360,000 active; AID 493084; also: 0% is about no effect
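Fluo-8-loaded TRHR cells; 10 s baseline, compound added, kinetic Ca2+ fluorescence read 1/s, agonist mode.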
D1 agonist: activates the human D1 dopamine receptor; 1% of 360,000 active; P21728; AID 504660; HEK293 T-REx D1 cells, calcium flux, agonist mode; activation, % at 2 µM; also: 0% is about no effect
Target sequence (P21728 whole entry, looked up): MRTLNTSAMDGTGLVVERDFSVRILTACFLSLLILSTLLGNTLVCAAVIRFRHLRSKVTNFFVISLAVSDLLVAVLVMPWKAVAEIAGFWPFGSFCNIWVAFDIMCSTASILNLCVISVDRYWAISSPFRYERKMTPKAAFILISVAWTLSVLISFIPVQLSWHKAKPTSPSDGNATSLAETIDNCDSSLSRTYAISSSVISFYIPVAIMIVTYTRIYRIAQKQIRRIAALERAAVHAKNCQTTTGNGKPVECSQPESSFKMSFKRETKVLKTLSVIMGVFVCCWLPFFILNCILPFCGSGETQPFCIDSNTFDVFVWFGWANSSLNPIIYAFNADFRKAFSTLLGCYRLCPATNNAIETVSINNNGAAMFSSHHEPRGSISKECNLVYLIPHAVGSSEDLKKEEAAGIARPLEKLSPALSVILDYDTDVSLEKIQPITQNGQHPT
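Inducible HEK293 T-REx D1 cells, force-coupled to calcium signalling, were plated at 4000 cells/well with tetracycline and held overnight at 30 C. After no-wash calcium dye loading, compound-evoked calcium rise over 180 s flagged agonists.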
D1 potentiator: potentiators of human D1 dopamine receptor. potentiation, % at 10 µM. P21728. HEK293 TREx D1 cells, calcium flux, dopamine EC20 potentiation. AID 504651. 0.036% of 360,000 active; in the data active = potentiation above about 30%; also: 0% is about no effect
D1 antagonist: antagonists of human D1 dopamine receptor; P21728; HEK293 TREx D1 cells, calcium flux, dopamine EC80; hits give low values; activity change, negative = inhibition, % at 10 µM; 3.2% of 360,000 active; AID 504652; in the data active = activity change below about -30%; also: % is scaled to controls: 0 for no effect and ±100 for the full control effect
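Using tetracycline-induced force-coupled D1 Hek293 cells and a calcium dye, signals were followed for 180 s after compound, then for 180 s after EC80 dopamine, to detect inhibitors.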
TRHR PAM: allosterically enhances the human TRH receptor; TRHR cells, fluo-8 calcium fluorescence, EC20 TRH enhancement; P34981; 0.66% of 360,000 active; enhancement, % at 2 µM; in the data active = enhancement above about 30%; also: 0% is about no effect
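Enhancer read-out: after compound pinning and an initial kinetic agonist-mode read, an EC20 of TRH (10 nM final) was injected and fluo-8 calcium signal (Ex 480/Em 530) followed at 1 s/cycle for 100 cycles in TRHR-expressing cells.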
* = called active by the depositor; ! = not confirmed by another sample. A selection: hits, their analogues and other compounds. The true share with any hit is near 4.6%. Rule as the data show it, unless noted: active = activation above about 30%; inactive = the rest.

Screening CC(CCc1ccccc1)NC(=O)Cn1ncc2c3ccccc3n(Cc3cccc(Cl)c3)c2c1=O (stereo unspecified) returned TRHR agonist 2, D1 agonist 21, D1 potentiator -4, D1 antagonist -10 and TRHR PAM 4.
For O=C(CSc1nc(=O)[nH]c2c1CCCC2)Nc1ccccc1C(F)(F)F the results were TRHR agonist 0, D1 agonist 2, D1 potentiator 0 and TRHR PAM 2.
`Cc1c([C@H]2[C@@H](CC#N)C2(C)C)c2ccccc2n1C` gave TRHR agonist -1, D1 agonist 1, D1 potentiator -7, D1 antagonist -12 and TRHR PAM -1.
Screening O=C(NCCc1csc(-c2ccc(F)cc2)n1)c1cccc(F)c1 returned TRHR agonist 0, D1 agonist 7, D1 potentiator -4, D1 antagonist -55* and TRHR PAM 0.
For COc1ccc(C2CC(=O)N3CN(c4ccc(C)c(Cl)c4)CSC3=C2C#N)cc1 (stereo unspecified) the results were TRHR agonist 0, D1 agonist 3, D1 potentiator -5, D1 antagonist -3 and TRHR PAM 31*.
Screening COc1ccc(NC(=O)CSc2nnc(NC(=O)C3CC3)s2)cc1OC returned TRHR agonist 1, D1 agonist 1, D1 potentiator -13, D1 antagonist -36* and TRHR PAM 14.
`CC(C)CC(=O)Nc1nnc(SCC(=O)Nc2nccs2)s1` gave TRHR agonist 0, D1 agonist 7, D1 potentiator -1, D1 antagonist -35* and TRHR PAM 3.
CCOC(=O)CNC(=O)Nc1nnc(-c2ccc(OCC)cc2)o1 was read as TRHR agonist 0, D1 agonist 2, D1 potentiator 3, D1 antagonist -6 and TRHR PAM -6.
For Cc1ccc(-n2nc3c(=O)n(CC(=O)NCc4ccco4)nc(C)c3c2C)cc1 the results were TRHR agonist -1, D1 agonist 2, D1 potentiator -2, D1 antagonist -34* and TRHR PAM 0.
Screening Cc1ccc(C(C)C)c(OCc2ccc(C(=O)N/N=C/c3cccc(O)c3O)cc2)c1 returned TRHR agonist 0, D1 agonist 2, D1 potentiator -7, D1 antagonist -27 and TRHR PAM 3.
Screening COc1ccccc1NC(=O)CC1C(=O)NCCN1C(=O)Nc1ccc(Cl)c(Cl)c1 (stereo unspecified) returned TRHR agonist 1, D1 agonist 4, D1 potentiator -5, D1 antagonist -30* and TRHR PAM -11.
For COc1ccccc1CNC(=O)c1ccc(CS(=O)(=O)c2ccccc2C)o1 the results were TRHR agonist 3, D1 agonist 31*!, D1 potentiator 1, D1 antagonist -38*! and TRHR PAM -10.
For Cc1cc(C)c(C(=O)N(C)CC2CCCN(CCc3ccccc3F)C2)o1 (stereo unspecified) the results were TRHR agonist 0, D1 agonist 1, D1 potentiator -2, D1 antagonist -67* and TRHR PAM -2.
CCC(C)NC(=O)c1ccc2c(c1)N(Cc1ccccc1F)C(=O)c1ccccc1S2=O (stereo unspecified) was read as TRHR agonist 0, D1 agonist 2, D1 potentiator 2, D1 antagonist 8 and TRHR PAM -2.
`CCN(CC)C(=O)C1CCCN(c2ccccc2[N+](=O)[O-])C1` (stereo unspecified) gave TRHR agonist -1, D1 agonist 8, D1 potentiator -8, D1 antagonist -6 and TRHR PAM 37*.
For COc1ccc(NC(=O)c2sc3nc(-c4ccc(OC)cc4)cc(C(F)(F)F)c3c2N)cc1 the results were TRHR agonist 4, D1 agonist 11, D1 potentiator -1, D1 antagonist -9 and TRHR PAM 9.
`O=C(c1ccc(OC2CCN(CCc3ccccc3)CC2)cc1)N1CCCCC1CCCO` (stereo unspecified) gave TRHR agonist 0, D1 agonist 14, D1 potentiator -2, D1 antagonist -2 and TRHR PAM 1.
For CCOc1ccccc1N1CCN(C(=O)Nc2cccc(Cl)c2)CC1 the results were TRHR agonist 1, D1 agonist 12, D1 potentiator -5, D1 antagonist -12 and TRHR PAM 8.
Screening O=C(c1ccco1)N1CCCC(N2CCN(c3ccccc3F)CC2)C1 (stereo unspecified) returned TRHR agonist 0, D1 agonist 1, D1 potentiator 0, D1 antagonist -9 and TRHR PAM -2.
`Cc1cccc(OCCSc2nnc(-c3ccoc3C)n2C)c1` gave TRHR agonist -1, D1 agonist 1, D1 potentiator 1, D1 antagonist 0 and TRHR PAM 4.
Screening O=[N+]([O-])c1cc(S(=O)(=O)Nc2cccc(C(F)(F)F)c2)ccc1-n1nnc2ccccc21 returned TRHR agonist 0, D1 agonist 15, D1 potentiator -7, D1 antagonist -15 and TRHR PAM -4.
Screening O=C(O)CCCCCNC(=O)CCn1cnc2ccccc2c1=O returned TRHR agonist 0, D1 agonist 1, D1 potentiator -13, D1 antagonist -51* and TRHR PAM -2.
COC(=O)CN1C(=S)N(c2ccc(OC)cc2)C(=O)/C1=C/c1ccc(N2CCOCC2)cc1 was read as TRHR agonist 10, D1 agonist 33*, D1 potentiator -4 and TRHR PAM -3.
Screening Cc1ccc(NC(=O)c2ccc(-c3cccc(Cl)c3C)o2)cc1 returned TRHR agonist 2, D1 agonist 12, D1 potentiator 0, D1 antagonist -5 and TRHR PAM 36*.
Screening Cc1noc(C)c1C(=O)NCc1ccccc1Br returned TRHR agonist 0, D1 agonist 0, D1 potentiator 0, D1 antagonist -8 and TRHR PAM 8.
Cc1[nH]c2ccccc2c1SCC(=O)N1CCN(c2ccccc2)CC1 was read as TRHR agonist 0, D1 agonist -1, D1 potentiator -7, D1 antagonist -43* and TRHR PAM 11.
O=c1oc2ccccc2c(O)c1C=Nc1cccnc1 was read as TRHR agonist 0, D1 agonist 0, D1 potentiator -4, D1 antagonist -7 and TRHR PAM 10.
CN(C)/C=C(\C#N)C(=O)N/N=C/c1ccccc1 was read as TRHR agonist 1, D1 agonist 3, D1 potentiator 0, D1 antagonist -31* and TRHR PAM 2.
For Cc1c(Cl)cccc1Nc1nc(N)nc(CSc2nc3ccccc3s2)n1 the results were TRHR agonist 1, D1 agonist 4, D1 potentiator -2, D1 antagonist -44*! and TRHR PAM 0.
For CCC(=O)NC(c1cc(Cl)c2ccccc2c1O)C(C)C (stereo unspecified) the results were TRHR agonist 0, D1 agonist 0, D1 potentiator 0 and TRHR PAM -1.
CCCOC(=O)c1ccc(Nc2nc3ccccc3nc2-n2nc(C)cc2C)cc1 was read as TRHR agonist 1, D1 agonist 3, D1 potentiator -2, D1 antagonist 9 and TRHR PAM 3.
CCOC(=O)c1ccccc1NC(=O)COC(=O)CC1CCCCC1 was read as TRHR agonist 0, D1 agonist 6, D1 potentiator 3, D1 antagonist -15 and TRHR PAM -3.

From PubChem
